# Assay outcomes deposited in PubChem by several laboratories.
# Shown are actives, neighbours in structure and some others; about 3.3% of the full set was active somewhere.
# UHRF1 MBD2 ctr: UHRF1 methylated DNA binding inhibitors, primary screen, counter-screen for MBD2 inhibitor project, biochemical, TR-FRET, human UHRF1, single concentration; E3 ubiquitin-protein ligase UHRF1 (Homo sapiens), Q96T88; 0.75% of 370,000 active; inhibition, % at 4.4 µM; UHRF1 binding to methylated oligo; in the data active means inhibition above about 21%;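 further: UHRF1 SRA domain binding a hemimethylated CpG hairpin DNA probe; 0% = median of test compound wells and 100% = reference inhibitor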
# PfM18AAP inh: PfM18AAP inhibitors, malaria aminopeptidase, primary screen, biochemical, QFRET, recombinant enzyme; 1.2% of 290,000 active; M18 aspartyl aminopeptidase (Plasmodium falciparum 3D7); AID 1822, 2009; H-Glu-NHMec fluorogenic cleavage; inhibition, % at 7.35 µM;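 active means inhibition above the campaign mean inhibition over all tested compounds plus 3 SD, cut at about 28% in these data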;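 further: 0% = plate median of test compound wells and 100% = 2 mM ZnCl2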
# MBD2 inh: inhibitors of MBD2 binding to methylated DNA, primary screen, biochemical, TR-FRET, DNA-binding domain, human; 0.31% of 370,000 active; inhibition, % at 4.4 µM; MBD2 binding to methylated oligonucleotide; Methyl-CpG-binding domain protein 2 (Homo sapiens), Q9UBB5; AID 686964, 2013; in the data active means inhibition above about 13%
# Target sequence (Q9UBB5 whole entry, looked up, the tested form may be a part): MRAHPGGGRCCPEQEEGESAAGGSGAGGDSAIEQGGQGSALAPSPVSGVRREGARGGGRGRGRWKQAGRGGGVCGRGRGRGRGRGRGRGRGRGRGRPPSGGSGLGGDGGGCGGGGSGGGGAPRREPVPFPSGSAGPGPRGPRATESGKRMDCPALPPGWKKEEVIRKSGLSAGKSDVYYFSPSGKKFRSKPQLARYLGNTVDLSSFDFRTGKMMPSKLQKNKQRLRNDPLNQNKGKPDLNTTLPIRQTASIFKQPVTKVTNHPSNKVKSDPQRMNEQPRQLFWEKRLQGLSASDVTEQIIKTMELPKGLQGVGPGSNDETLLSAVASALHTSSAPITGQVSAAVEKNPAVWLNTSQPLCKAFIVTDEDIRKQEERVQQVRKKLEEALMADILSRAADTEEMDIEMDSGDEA
# PfGluPho inh: PfG6PD enzyme inhibitors, primary screen, biochemical, fluorescence intensity, uHTS; PfGluPho enzyme, NADPH resazurin-diaphorase fluorescence; inhibition, % at 20 µM; 0.78% of 350,000 active; AID 504690, 2011;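 active means inhibition reaching at least a set limit at 20 µM in the primary screen, cut at about 59% in these data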;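 further: 0% = DMSO wells with substrate and 100% = DMSO wells lacking glucose-6-phosphate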
# PRMT1 inh: PRMT1 methyltransferase inhibitors, primary screen, biochemical, fluorescence polarization; Protein arginine N-methyltransferase 1 (Homo sapiens), Q99873; recombinant PRMT1, activity-based probe fluorescence polarization; inhibition, % at 2.79 µM; 1.3% of 370,000 active; AID 652257, 2013;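 active means inhibition above about 21% made by adding two undisclosed values, limit read from the data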
# PRMT1 inh conf: PRMT1 methyltransferase inhibitors, confirmation, biochemical, fluorescence polarization, triplicate; shares compounds with PRMT1 inh; AID 687036, 2013; inhibition, % at 2.79 µM; 42% of 3,300 active; recombinant His-PRMT1, activity-based probe fluorescence polarization;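 active means mean inhibition across replicates above the hit cutoff derived for the earlier primary screen, cut at about 22% in these data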
# Active calls of the source: *; x = no result shown.
SMILES,UHRF1 MBD2 ctr,PfM18AAP inh,MBD2 inh,PfGluPho inh,PRMT1 inh,PRMT1 inh conf
O=C(Nc1ccc(F)cc1)NC1CCN(Cc2nnnn2Cc2ccco2)CC1,19,-47,9,2,29*,11
C#CCN(C[C@H]1[C@H](OC(=O)NCCCCCC)[C@H](OC(=O)NCCCCCC)CN(C(=O)OC(C)C)N1C(=O)OC(C)C)S(=O)(=O)c1ccc(C)cc1,0,x,8,x,1,x
O=C(C(=O)N1CCC(CNS(=O)(=O)c2ccccc2OC(F)(F)F)CC1)c1cc2ccccc2o1,-1,x,4,x,7,x
CCOCC(=O)Nc1cc(S(=O)(=O)N2CCOCC2)ccc1N1CCCCC1,1,22,4,50,41*,7
CN1C(=O)CC(=O)N(C)c2cc(S(=O)(=O)N(C)Cc3ccccc3)ccc21,-2,17,-6,25,54*,36*
C=CCc1cccc2cc(C(=O)Nc3ccccc3C(=O)O)c(=O)oc12,4,0,4,14,36*,18
O=C(N[C@H](Cc1ccccc1)C(=O)N1CCN(Cc2ccccn2)CC1)[C@H]1O[C@@H](n2ccc(=O)[nH]c2=O)[C@H](O)[C@@H]1O,-2,x,-3,x,-1,x
O=C1CCCCCCC(=O)[C@H](O)C[C@H](c2ccccc2)O1,0,x,2,x,3,x
O=C(CSS(=O)(=O)O)N1CCN(C(=O)c2ccoc2)CC1,-5,-6,-5,0,45*,29*
NC(=O)c1ncn2c(=O)n(CCCl)nnc12,0,x,-3,x,5,x
O=C(NNc1ccc([N+](=O)[O-])cc1[N+](=O)[O-])C1C2CCCCC21 (stereo not drawn),1,6,1,-4,1,x
CCn1c(SCC(=O)Nc2cc(C)on2)nc2c(c1=O)SC(C)C2 (stereo not drawn),0,4,-3,-20,4,x
C=CCN(C)CC#CCCCCl,-1,x,2,x,-2,x
COc1cccc(CNCCO)c1OCc1ccc(Cl)cc1,0,-17,3,2,5,x
COC(=O)[C@@]1(Cc2ccc(F)cc2)[C@H]2c3cc(C(=O)N(C)C)n(Cc4ccccc4)c3C[C@H]2CN1C(=O)c1ccccc1,2,0,0,10,-1,x
Cc1cccc(C)c1-n1nnnc1C(c1ccnc2ccccc12)N1CCN(C(=O)OCc2ccccc2)CC1 (stereo not drawn),3,x,-2,x,0,x
Cc1ccc(-c2nn(-c3ccccc3)cc2/C=C/C(=O)O)o1,2,-104,-2,-6,31*,0
O=C1CC(N2CCC(O)(c3ccc(Cl)cc3)CC2)C(=O)N1 (stereo not drawn),5,-8,-2,5,54*,2
CCCN(CCC)S(=O)(=O)c1ccc(C(=O)OCCN2C(=O)c3cccc4c(N5CCOCC5)ccc(c34)C2=O)cc1,x,-3,x,-1,x,x
CCCCCCCCN1C(=O)[C@@H](CC(=O)NCc2cccc(C(F)(F)F)c2)C[C@@]2(C(=O)OC)C1=C[C@H](C(C)(C)C)O[C@@H]2C,-1,x,-1,x,1,x
CCOC(=O)C1(Cc2ccccc2)CCN(Cc2ccccc2[N+](=O)[O-])CC1,1,x,-2,x,-2,x
O=C(O)CSC1CC(=O)N(c2ccc(Cl)c(Cl)c2)C1=O (stereo not drawn),-2,0,2,-32,48*,36*
Cc1ccc(NC(=O)/C=C\C(=O)NCC(=O)O)cc1C,2,1,-7,-9,40*,3
COc1ccc(CSC(=S)NNc2ccccc2)cc1,-1,x,-2,16,14,x
Cc1cc(C)n(CCc2nc(-c3ccc(C)o3)cs2)n1,1,-123,3,28,68*,34*
SMILES,UHRF1 MBD2 ctr,PfM18AAP inh,MBD2 inh,PfGluPho inh,PRMT1 inh,PRMT1 inh conf
COc1cc(C(=O)OCC(=O)N2CCCC2=O)cc(OC)c1C,12,x,4,-4,96*,-1
CC(=O)c1sc2nc(C)c3c(c2c1N)CCCC3,-4,1,-2,42,5,x
O=C(Nc1ccccc1)Nc1cc(S(=O)(=O)N2CCOCC2)ccc1N1CCCC1,7,-7,4,36,29*,1
O=C(C1CCN(C2CC(=O)N(Cc3ccccc3)C2=O)CC1)N1CCCCCC1 (stereo not drawn),-3,-20,-3,-5,57*,2
O=S(=O)(NCc1cn(Cc2ccccc2)nn1)c1ccccc1Br,0,x,-2,x,3,x
O=C(c1cccc(S(=O)(=O)Nc2ccccc2Cl)c1)N1CCCCCC1,1,x,2,-32,0,x
O=S1(=O)C=C(Sc2ccc(Cl)cc2)c2ccccc2C1Cc1ccc(F)cc1 (stereo not drawn),-4,x,2,x,1,x
Cc1cc(SCNC(=O)c2ccccc2)ncn1,-1,23,-1,8,71*,7
O=C(CSc1nnc(-c2ccccc2)n1Cc1ccco1)Nc1ccc(Oc2ccccc2)cc1,2,x,2,x,8,x
CCOc1cc2c3c(c1)C1(OCCO1)C(=O)N3C(C)(C)CC2C (stereo not drawn),3,4,1,7,-5,x
NC(=O)C1CCN(C2CC(=O)N(Cc3ccc(N4CCCC4=O)cc3)C2=O)CC1 (stereo not drawn),0,-219,2,-5,58*,1
CCCCc1c(O)nc(SCC(=O)c2ccccc2)[nH]c1=O,6,0,1,-8,40*,38*
CCCCN1C(=O)CC(Sc2ncccc2C(=O)O)C1=O (stereo not drawn),3,-4,-1,-32,3,x
O=C1OC(NCc2cccnc2)(c2ccc(Cl)cc2)c2ccccc21 (stereo not drawn),-2,-3,1,-3,-1,x
CC1(C)CC(=O)C(C=Nc2ccc(C(=O)c3ccccc3)cc2N=CC2=C(O)CC(C)(C)CC2=O)=C(O)C1,9,0,1,5,77*,0
N#Cc1c(SCC(=O)Nc2ccc(Cl)cc2Cl)sc2c(O)cc(=O)[nH]c12,4,11,3,-9,30*,4
C[C@H](CO)N1C[C@H](C)[C@@H](CN(C)C(=O)Nc2ccc(-c3cccs3)cc2)OCc2cn(nn2)CCCC1=O,0,x,0,x,-1,x
CS(=O)(=O)Oc1ccc(Br)c2cccnc12,-2,-7,2,15,-4,x
N#CSCC(=O)c1cccc2ccccc12,3,13,6,20,60*,47*
Cc1ccc2nc3sc(C(=O)N4CCN(C)CC4)cc3cc2c1,-3,x,-8,x,-4,x
CC(C)[C@H](NC(=O)OC(C)(C)C)c1nnc(S(=O)(=O)Cc2c(F)cccc2Cl)o1,17,x,-2,1,30*,21
COc1ccc(C(=O)c2nccc3cc(OC)c(OC)cc23)cc1OC,x,x,x,50,x,x
Nc1c(C(=O)Nc2ccccc2)sc2nc(N3CCOCC3)c3c(c12)CCCC3,6,x,1,50,35*,20
COc1ccc(OC)c(NS(=O)(=O)c2ccc3[nH]c(=O)[nH]c3c2)c1,2,x,-4,-3,0,x
